The target of assay [1] is Lysosomal acid glucosylceramidase (Homo sapiens) (UniProt P04062). The assay can be described thus: Glucocerebrosidase-p2 (AID 348; in the data active means potency below about 10 µM; further: potency means the concentration at half of the fitted maximal effect). The settings on record: purified GBA, blue fluorogenic substrate, 40 min. In outline:
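Normal human glucocerebrosidase (0.2 nM) with blue fluorogenic substrate (80 uM final) in citrate/phosphate pH 5.9 with 10mM sodium taurocholate, 0.01% tween-20; 40 min RT, NaOH/glycine stop; fluorescence Ex 365/Em 440; AC50 from a titration from 0.6 nM upwards.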

Assay [2] can be described thus: AP1 Signaling Pathway (AID 357).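 Further: ME-180 reporter cells stimulated with EGF at its EC50 level; on the % scale 0 is the no-effect control and ±100 the full control effect.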 The settings on record: ME-180 AP-1-bla reporter, EGF-induced, beta-lactamase ratio, 5 h; at 7.69 µM (top of the series) unless noted. An outline of the steps: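 Modulation of EGF-driven AP-1 transcription was assessed with a beta-lactamase reporter in ME-180 cells. Compound and EC50 EGF were co-incubated 5 hours at 37 °C before 2.5-hour CCF4 loading at room temperature and dual-emission reading.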

Assay [3] concerns the target Cytochrome P450 1A2 (Homo sapiens) (UniProt P05177). The assay can be described thus: p450-cyp1a2 (AID 410; calls by dose curve; further: potency means the concentration at half of the fitted maximal effect;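 on activity change, negative = inhibition: -100% = full effect of reference inhibitor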). The following applies: recombinant CYP1A2, luciferin-ME demethylation, luminescence; series mostly up to 11.4 µM. An outline of the steps:
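Read-out is luminescence from luciferin produced by CYP1A2 demethylation of Luciferin-ME (100uM, at Km). Detection reagent stopped the 60 min NADPH-dependent reaction; signals were normalized to 57 uM furafylline.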

Assay [4] in a line: NFAT Signaling Pathway (AID 444).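 Further: carbachol stimulus at about its EC50 of 1 µM final; on the % scale 0 is the no-effect control and ±100 the full control effect.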 The settings on record: Jurkat NFAT-bla M1, carbachol, beta-lactamase ratio, 5 h; at 7.69 µM (top of the series) unless noted. An outline of the steps: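 Jurkat cells carrying an NFAT-driven β-lactamase reporter and co-transfected muscarinic M1 receptor were treated with compound plus carbachol (1 uM final, an EC50 level) for 5 h at 37 °C. CCF4 loading followed for 1 h at RT; 460/530 nm ratio gave %activity.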

A short description of assay [5]: Stat Signaling Pathway (AID 446).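 Further: ME-180 cervical cancer cells given 40 pM IL-6 alongside compound; SIE-controlled beta-lactamase reporter measured as 460/530 nm FRET emission ratio; on the % scale 0 is the no-effect control and ±100 the full control effect.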 The settings on record: ME-180 SIE beta-lactamase reporter, IL-6 stimulated, 5 h; at 7.69 µM (top of the series) unless noted. In outline: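 Emission at 460 and 530 nm (excitation 405 nm) reports SIE-controlled beta-lactamase in ME-180 cells. Cells received compound with 40 pM IL-6 for 5 hrs at 37 C; data scaled between 300 pM IL-6 and 125 nM JAK-inhibitor controls.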

Assay [6] concerns the target Glucocorticoid receptor (Homo sapiens) (UniProt P04150). The experiment in a line: GR-GFP Redistribution (AID 450;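 active means compounds whose dose series gives a full or clear partial fitted curve of increased nuclear translocation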; further: potency means the concentration at half of the fitted maximal effect). The settings on record: U2OS GR-GFP nuclear translocation, laser cytometry, 2 h.
Assay [7] has the same target. The experiment in a line: GR-EFC Redistribution (AID 451; calls by dose curve; further: potency means the concentration at half of the fitted maximal effect). The following applies: CHO-K1 GR-EFC translocation, beta-gal luminescence, 2 h. An outline of the steps: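 CHO-K1 cells stably expressing nuclear-localized β-gal enzyme acceptor and GR fused C-terminally to the enzyme donor fragment; ligand-driven nuclear translocation restores β-gal by complementation. Compounds titrated up to 46 uM final, 2 h at 37 °C; luminescence read.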

Assay [8] has as its target Mitogen-activated protein kinase 10 (Mus musculus) (UniProt Q61831). The assay can be described thus: JNK3 AlphaScreen Assay (AID 530).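 Further: kinase came from lysate of stimulated human HepG2 cells; signal reports phosphorylation of biotinylated GST-cJun 1-79 at Ser73 with 10 µM ATP; on the % scale 0 is the no-effect control and ±100 the full control effect.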 The settings on record: JNK3 lysate, c-Jun phosphorylation; series mostly up to 11.4 µM. In outline:
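Biotinylated GST-cJun(1-79) served as substrate for JNK3 in HepG2 lysates stimulated with IL-1beta and TNF-alpha. ATP was 10 uM final, pH 7.6. Ser73 phosphorylation was quantified by AlphaScreen (680 nm excitation).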

The target in assay [9] is 3',5'-cyclic-AMP phosphodiesterase 4B (Homo sapiens) (UniProt Q07343). The assay can be described thus: qHTS Assay for Inhibitors of PDE-IV (AID 607; active means well fitted activation curve with a large enough effect in the main read-out, with a control signal flat, not every such curve was filed as active; further: % of control where 0% means no effect). The settings on record: HEK293 ACTOne CNG channel cells, membrane potential fluorescence; series mostly up to 22.9 µM. An outline of the steps: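 The readout is membrane depolarisation from a cAMP-sensing CNG channel, detected with a potential dye at ex 535/em 590. Cells were HEK293-derived (endogenous PDE-IV) at 1000 cells/well, titrated up to 22.9 uM final.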
Background: qHTS replaces the single test concentration by a dilution series.

For assay [10], the target named is Cytochrome P450 2D6 (Homo sapiens) (UniProt P10635). The experiment in a line: qHTS Assay for Inhibitors and Substrates of Cytochrome P450 2D6 (AID 891; active means well fitted curve in the direction sought with a large enough effect; an effect the other way counts as inactive or inconclusive; further: nearly all actives have a fitted effect of over 60% in size; further: potency means the concentration at half of the fitted maximal effect). The following applies: recombinant CYP2D6, luciferin-ME EGE luminescence; series mostly up to 11.4 µM. An outline of the steps: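 Luminescent read-out of luciferin formed by 5 nM human CYP2D6 demethylating 30 uM Luciferin-ME EGE (Km level) over 60 min at room temperature after NADPH regeneration addition. Data normalized to full inhibition by 1.43 uM quinidine.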

Assay [11] concerns the target Cytochrome P450 3A4 (Homo sapiens) (UniProt P08684). The assay can be described thus: qHTS Assay for Activators of Cytochrome P450 3A4 (AID 885; active means well fitted curve in the direction sought with a large enough effect; an effect the other way counts as inactive or inconclusive; further: nearly all actives have a fitted effect of over 65% in size). The settings on record: recombinant CYP3A4, Luciferin-PPXE luminescence, 60 min; series mostly up to 11.4 µM. An outline of the steps: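 Activators are scored by enhanced luminescence from CYP3A4 conversion of luciferin-PPXE (25uM, equal to KM) to luciferin, after 60 min at RT with an NADPH-regenerating system.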

The target of assay [12] is Cytochrome P450 2C19 (Homo sapiens) (UniProt P33261). The experiment in a line: qHTS Assay for Inhibitors and Substrates of Cytochrome P450 2C19 (AID 899; active means well fitted curve in the direction sought with a large enough effect; an effect the other way counts as inactive or inconclusive; further: potency means the concentration at half of the fitted maximal effect; nearly all actives have a fitted effect of over 60% in size). The following applies: recombinant CYP2C19, luciferin-H EGE luminescence; series mostly up to 11.4 µM. An outline of the steps: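 In 50mM KPO4, the reaction held 5nM enzyme and KM-level (10uM) Luciferin-H EGE; it ran 60 min at 37C after NADPH regeneration and a 10 min compound preincubation. Luminescence values were scaled to 57uM ketoconazole as complete inhibition.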

The nature of assay [13]: qHTS Assay for Identification of Small Molecule Agonists for Hypoxia Response Element Signaling Pathway (AID 914; active means well fitted activation curve with a large enough effect in the signal ratio, with a control signal flat, not every such curve was filed as active; the % refers to the signal ratio; further: % of control where 0% means no effect). The following applies: ME-180 (cervical carcinoma) HRE-bla reporter, beta-lactamase ratio, CoCl2, 17 h; activation: stronger effect = higher value. In outline: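 Compounds in a titration series were added to ME-180 reporter cells alongside an EC50 level of CoCl2. After 17 hours, beta-lactamase activity was read as the 460nm/530nm emission ratio of CCF4, giving AC50 values.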

Each structure is given as a SMILES string. A number with no mark means an inactive call. Inconclusive results are not listed. Active and inactive are the calls of the source. Unless noted, the call rests on the fitted dose curve; in most records, active means well fitted curve in either direction with a large enough effect (not every such curve was filed as active); inconclusive means small, poorly fitted or top-dose-only effect, or another doubt; inactive means flat fitted curve, though single readings scatter.

The values that follow come from PubChem BioAssay (NCATS).

Chain of 3',5'-cyclic-AMP phosphodiesterase 4B (Homo sapiens) (Q07343 whole entry, looked up): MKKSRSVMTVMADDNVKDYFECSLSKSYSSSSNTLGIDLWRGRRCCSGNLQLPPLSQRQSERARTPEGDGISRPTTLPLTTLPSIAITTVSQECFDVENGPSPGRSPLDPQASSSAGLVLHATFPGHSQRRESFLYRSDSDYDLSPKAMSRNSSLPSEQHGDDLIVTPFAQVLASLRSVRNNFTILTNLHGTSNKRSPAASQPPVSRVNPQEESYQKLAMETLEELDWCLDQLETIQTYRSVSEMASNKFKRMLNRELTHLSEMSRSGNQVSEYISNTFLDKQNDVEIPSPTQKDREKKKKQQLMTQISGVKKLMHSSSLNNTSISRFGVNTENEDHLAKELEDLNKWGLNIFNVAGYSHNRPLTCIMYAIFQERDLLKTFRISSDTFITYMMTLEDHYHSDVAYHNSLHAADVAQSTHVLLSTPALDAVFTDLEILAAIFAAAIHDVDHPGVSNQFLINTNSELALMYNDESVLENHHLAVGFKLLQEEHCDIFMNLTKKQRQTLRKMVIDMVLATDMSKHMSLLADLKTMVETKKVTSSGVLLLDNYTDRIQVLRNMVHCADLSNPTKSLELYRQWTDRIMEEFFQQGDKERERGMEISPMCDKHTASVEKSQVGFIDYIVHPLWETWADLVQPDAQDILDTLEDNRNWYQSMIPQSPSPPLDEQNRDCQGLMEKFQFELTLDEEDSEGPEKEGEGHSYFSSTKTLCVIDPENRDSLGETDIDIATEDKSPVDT
Chain of Cytochrome P450 2D6 (Homo sapiens) (P10635 whole entry, looked up): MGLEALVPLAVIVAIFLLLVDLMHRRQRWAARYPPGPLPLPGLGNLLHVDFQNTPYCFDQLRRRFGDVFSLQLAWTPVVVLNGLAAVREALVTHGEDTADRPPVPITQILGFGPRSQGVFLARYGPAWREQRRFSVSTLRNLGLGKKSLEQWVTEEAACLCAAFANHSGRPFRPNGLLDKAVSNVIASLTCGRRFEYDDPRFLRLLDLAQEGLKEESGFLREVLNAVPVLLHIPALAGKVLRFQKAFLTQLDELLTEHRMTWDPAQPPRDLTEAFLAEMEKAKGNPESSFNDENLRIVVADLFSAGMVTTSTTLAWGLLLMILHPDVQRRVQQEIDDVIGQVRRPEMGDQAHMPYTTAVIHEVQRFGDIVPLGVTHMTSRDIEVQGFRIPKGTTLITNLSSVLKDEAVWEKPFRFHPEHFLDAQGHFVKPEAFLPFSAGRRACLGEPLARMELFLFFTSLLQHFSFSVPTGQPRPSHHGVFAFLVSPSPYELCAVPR
Chain of Glucocorticoid receptor (Homo sapiens) (P04150 whole entry, looked up, the tested form may be a part): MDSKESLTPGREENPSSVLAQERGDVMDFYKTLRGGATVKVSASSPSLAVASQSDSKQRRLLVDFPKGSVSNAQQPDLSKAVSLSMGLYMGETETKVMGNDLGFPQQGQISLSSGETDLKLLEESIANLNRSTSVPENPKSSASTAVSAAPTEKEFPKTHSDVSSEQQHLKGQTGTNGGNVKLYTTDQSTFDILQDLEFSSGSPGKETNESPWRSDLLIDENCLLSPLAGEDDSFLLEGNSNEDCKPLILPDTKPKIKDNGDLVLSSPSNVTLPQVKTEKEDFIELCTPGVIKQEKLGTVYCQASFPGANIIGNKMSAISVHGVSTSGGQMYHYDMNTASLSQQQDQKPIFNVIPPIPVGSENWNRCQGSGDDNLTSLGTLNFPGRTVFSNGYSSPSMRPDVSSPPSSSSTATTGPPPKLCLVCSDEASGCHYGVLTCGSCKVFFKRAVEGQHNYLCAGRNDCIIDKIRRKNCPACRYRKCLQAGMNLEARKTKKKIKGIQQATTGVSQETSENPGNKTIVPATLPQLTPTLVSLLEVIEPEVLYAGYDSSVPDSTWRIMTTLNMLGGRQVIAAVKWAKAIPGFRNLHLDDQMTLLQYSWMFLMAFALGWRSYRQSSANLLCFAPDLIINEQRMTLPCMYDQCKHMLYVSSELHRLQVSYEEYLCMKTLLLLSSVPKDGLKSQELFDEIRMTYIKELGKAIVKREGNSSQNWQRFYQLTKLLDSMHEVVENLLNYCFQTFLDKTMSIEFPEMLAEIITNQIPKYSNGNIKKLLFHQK
Chain of Lysosomal acid glucosylceramidase (Homo sapiens) (P04062 whole entry, looked up): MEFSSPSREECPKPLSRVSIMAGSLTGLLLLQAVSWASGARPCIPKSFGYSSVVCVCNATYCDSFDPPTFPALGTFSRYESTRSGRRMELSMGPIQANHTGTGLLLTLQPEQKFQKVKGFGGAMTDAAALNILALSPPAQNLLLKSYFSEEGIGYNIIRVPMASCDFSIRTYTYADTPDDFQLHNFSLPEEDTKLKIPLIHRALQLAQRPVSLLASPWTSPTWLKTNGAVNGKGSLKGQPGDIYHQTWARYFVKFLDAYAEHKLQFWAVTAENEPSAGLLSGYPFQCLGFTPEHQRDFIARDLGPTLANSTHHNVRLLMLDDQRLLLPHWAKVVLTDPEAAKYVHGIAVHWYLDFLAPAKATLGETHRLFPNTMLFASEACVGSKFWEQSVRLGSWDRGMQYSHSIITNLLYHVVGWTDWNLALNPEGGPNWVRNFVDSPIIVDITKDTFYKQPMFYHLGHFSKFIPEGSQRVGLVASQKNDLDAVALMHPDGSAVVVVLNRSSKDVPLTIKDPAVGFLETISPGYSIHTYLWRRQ
Chain of Cytochrome P450 2C19 (Homo sapiens) (P33261 whole entry, looked up): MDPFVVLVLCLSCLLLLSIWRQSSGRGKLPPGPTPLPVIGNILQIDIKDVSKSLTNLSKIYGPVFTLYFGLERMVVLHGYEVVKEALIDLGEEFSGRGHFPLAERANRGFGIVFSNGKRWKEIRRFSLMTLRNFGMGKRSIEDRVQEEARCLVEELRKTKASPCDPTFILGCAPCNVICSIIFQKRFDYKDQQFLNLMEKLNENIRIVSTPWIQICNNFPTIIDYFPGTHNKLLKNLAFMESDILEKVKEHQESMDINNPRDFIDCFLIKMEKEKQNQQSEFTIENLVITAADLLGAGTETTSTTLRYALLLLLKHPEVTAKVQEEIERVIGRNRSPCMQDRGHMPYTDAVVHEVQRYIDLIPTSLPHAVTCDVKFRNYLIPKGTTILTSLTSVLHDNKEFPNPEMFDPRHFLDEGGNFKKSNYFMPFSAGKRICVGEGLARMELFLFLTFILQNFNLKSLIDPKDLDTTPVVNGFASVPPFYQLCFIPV
Chain of Cytochrome P450 3A4 (Homo sapiens) (P08684 whole entry, looked up): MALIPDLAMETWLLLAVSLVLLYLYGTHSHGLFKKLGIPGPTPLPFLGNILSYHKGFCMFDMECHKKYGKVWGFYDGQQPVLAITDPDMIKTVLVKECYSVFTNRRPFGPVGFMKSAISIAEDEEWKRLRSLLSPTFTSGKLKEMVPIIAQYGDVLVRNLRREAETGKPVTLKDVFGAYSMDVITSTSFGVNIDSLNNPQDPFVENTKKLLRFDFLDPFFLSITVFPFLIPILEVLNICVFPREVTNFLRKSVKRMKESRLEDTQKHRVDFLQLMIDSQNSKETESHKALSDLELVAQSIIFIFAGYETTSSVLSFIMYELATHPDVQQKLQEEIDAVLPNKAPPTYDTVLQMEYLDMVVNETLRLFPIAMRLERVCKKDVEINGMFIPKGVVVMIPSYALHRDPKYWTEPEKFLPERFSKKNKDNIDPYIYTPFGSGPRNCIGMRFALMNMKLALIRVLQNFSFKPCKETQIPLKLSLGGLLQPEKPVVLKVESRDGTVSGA
Chain of Cytochrome P450 1A2 (Homo sapiens) (P05177 whole entry, looked up): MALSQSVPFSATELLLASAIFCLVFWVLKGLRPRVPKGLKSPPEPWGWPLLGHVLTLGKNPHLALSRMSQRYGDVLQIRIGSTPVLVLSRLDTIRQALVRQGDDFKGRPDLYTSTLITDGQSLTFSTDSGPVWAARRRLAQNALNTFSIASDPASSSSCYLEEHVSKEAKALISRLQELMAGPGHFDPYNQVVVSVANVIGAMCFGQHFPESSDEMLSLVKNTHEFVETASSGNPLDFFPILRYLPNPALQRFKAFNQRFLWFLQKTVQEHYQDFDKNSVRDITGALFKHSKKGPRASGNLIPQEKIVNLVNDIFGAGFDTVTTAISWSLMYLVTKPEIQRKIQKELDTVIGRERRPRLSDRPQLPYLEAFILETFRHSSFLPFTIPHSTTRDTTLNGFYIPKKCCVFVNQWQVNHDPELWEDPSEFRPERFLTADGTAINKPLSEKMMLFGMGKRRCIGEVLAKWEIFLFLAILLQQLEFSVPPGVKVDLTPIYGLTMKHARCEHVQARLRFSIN

On to `CN(C)CCNc1nc2c(c(=O)n(C)c(=O)n2C)n1C`, for which the Potency is > 11.4 µM in assay [1], > 46 µM in [6] and > 9.22 µM in [7]. Besides, the results for the activity change, negative = inhibition in assay [2] and in assay [4] were -7.15% and 4.81%, respectively. The Potency result in assay [3], in assay [8], in [9] and in assay [10] was “inactive” throughout. In assay [5], the activity, negative = inhibition was 9.47%.

Turning to `Nc1ccccc1SCc1csc(-c2ccc(Cl)cc2)n1`, the Potency in assay [1] is > 11.4 µM; in assay [3] it was 0.631 µM (active); in assay [6], > 46 µM; in [7] it was > 9.22 µM; in assay [12] it was 0.501 µM (active). The results for the activity change, negative = inhibition in assay [2] and in [4] were -17.2% and -25.4%, respectively. Moreover, the activity, negative = inhibition in assay [5] is -11.2%. Besides, the Potency entry in assay [8], in [9] and in [11] was “inactive” throughout.

Turning to `O=C(O)[C@@H]1[C@@H](C(=O)O)[C@]23C[C@@]2(C(=O)O)[C@]2(C(=O)O)CCC3=C3CCCC312`, the Potency in assay [1] is > 11.4 µM; in assay [3], 2.51 µM (active); in assay [6], > 46 µM; in assay [7] it was > 9.22 µM. For the same compound, the activity change, negative = inhibition in assay [2] was 10.3%; in assay [4] it was 0.691%. Further, the activity, negative = inhibition in assay [5] is -2.48%. Further, the Potency entry in assay [8], in assay [9] and in assay [10] was “inactive” in each case.

Regarding `Nc1nc(SCc2ccccc2)c2ncn(Cc3ccccc3)c2n1`, the Potency in assay [1] was > 11.4 µM; in assay [3], 0.251 µM (active); in [6], > 46 µM; in [7], > 9.22 µM; in [12], 2.51 µM (active). Further, the activity change, negative = inhibition in assay [2] was -24.3%; in assay [4] it was 9.29%. Also, in assay [5], the activity, negative = inhibition was -3.2%. Further, the Potency entry in assay [8], in [9] and in assay [11] was “inactive” each time.

`S=C1SCN(C2CCCCCCCCCCC2)CN1C1CCCCCCCCCCC1`: the Potency in assay [1] is > 11.4 µM; in assay [6], > 46 µM; in [7], > 9.22 µM; in assay [12] it was 3.98 µM (active). For the same compound, the activity change, negative = inhibition in assay [2] was -6.27%; in assay [3], -14.7% [at 2.29 µM]; in [4] it was 6.16%. Further, the activity, negative = inhibition in assay [5] was -6.56%. In addition, the Potency entry in [8], in assay [9] and in assay [11] was “inactive” each time. The activation in assay [13] is 24.8%.

Consider `O[C@@H](COc1ccc(Cl)cc1Cl)CN1CCCC1`, for which the Potency in assay [1] is > 11.4 µM; in assay [3], 5.01 µM (active); in [6], > 46 µM; in assay [7], > 9.22 µM; in [10], 0.316 µM (active). The figures for the activity change, negative = inhibition in assay [2] and in assay [4] were 7.86% and 2.25%, respectively. The activity, negative = inhibition in [5] was 4.26%. In addition, the Potency entry in assay [8] and in assay [9] was “inactive” each time.

As for `CC(C)NC1(C(N)=O)CCN(Cc2ccccc2)CC1`, the Potency is > 11.4 µM in assay [1], > 46 µM in assay [6], > 9.22 µM in [7] and 0.631 µM (active) in assay [10]. For the same compound, the activity change, negative = inhibition in assay [2] was 0.245%; in assay [3] it was 7.6% [at 2.29 µM]; in [4], -10.3%. Also, in assay [5], the activity, negative = inhibition is -5.76%. Also, the Potency entry in [8] and in assay [9] was “inactive” each time.
